Sampled rows, rich in hits. Any-hit rate of the full collection: about 1.2%.
BCLXL inh: inhibitors of human Bcl-xL; GST-Bcl-xL / FITC-Bim BH3 peptide fluorescence polarization; Q07817; inhibition, % at 10.9 µM; hit rate 0.7% among 320,000;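 active = inhibition above the mean of all tested compounds plus 3 SD, cutoff set per campaign, cut at about 30% in these data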;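 also: 0% = DMSO wells and 100% = unlabeled Bim-BH3 peptide competitor; inhibitors lower millipolarization by displacing the labeled peptide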
E coli Lon inh: inhibitors of E. coli Lon protease; hit rate 0.42% among 360,000; purified E. coli Lon protease, fluorescence polarization; P0A9M0; inhibition, % at 7.94 µM; AID 602123; in the data active = inhibition above about 13%, passing the limit was not always enough;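 also: 0% = enzyme with probe and DMSO and 100% = no enzyme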
Target sequence (P0A9M0 whole entry, looked up): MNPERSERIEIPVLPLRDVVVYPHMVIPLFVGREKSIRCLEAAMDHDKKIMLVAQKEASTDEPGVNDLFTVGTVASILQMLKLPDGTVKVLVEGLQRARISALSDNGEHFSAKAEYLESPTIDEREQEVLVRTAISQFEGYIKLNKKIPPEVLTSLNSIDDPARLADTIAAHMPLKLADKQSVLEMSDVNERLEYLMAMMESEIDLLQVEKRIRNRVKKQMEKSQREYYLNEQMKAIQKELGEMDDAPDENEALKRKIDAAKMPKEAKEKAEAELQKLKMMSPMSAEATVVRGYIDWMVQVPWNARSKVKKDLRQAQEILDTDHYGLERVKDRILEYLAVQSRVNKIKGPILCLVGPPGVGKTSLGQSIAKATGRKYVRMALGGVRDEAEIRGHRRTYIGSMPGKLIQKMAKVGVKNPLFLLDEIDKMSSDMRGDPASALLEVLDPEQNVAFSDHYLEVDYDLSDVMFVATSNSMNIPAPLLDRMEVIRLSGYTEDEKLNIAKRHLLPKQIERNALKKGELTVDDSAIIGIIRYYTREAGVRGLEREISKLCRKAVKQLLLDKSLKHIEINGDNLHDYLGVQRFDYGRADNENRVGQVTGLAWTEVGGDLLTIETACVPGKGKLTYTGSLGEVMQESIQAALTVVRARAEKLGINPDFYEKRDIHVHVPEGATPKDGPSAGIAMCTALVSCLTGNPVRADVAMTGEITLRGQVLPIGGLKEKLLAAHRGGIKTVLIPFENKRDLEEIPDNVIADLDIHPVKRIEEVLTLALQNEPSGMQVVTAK
RTF Ca sens act: cardiac RTF calcium sensitization; IANBD-labeled TnC RTF fluorescence at EC20 calcium; 0% EC20 calcium, 100% full calcium; activation, % at 7.2 µM; hit rate 0.24% among 340,000;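 active = activation above the mean over all tested compounds plus 3 SD, cut at about 30% in these data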;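 also: rise in fluorescence read as greater calcium sensitivity of cardiac thin filaments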
GLD-1 TGE inh: GLD-1-TGE RNA interaction inhibition (C. elegans); hit rate 0.44% among 320,000; Q17339; purified GLD-1 + fluorescein TGE RNA, fluorescence polarization; inhibition, % at 5.96 µM;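 active = percent inhibition above a per-plate cutoff, the plate mean of test compounds plus 3 SD, cut at about 30% in these data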;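 also: 0% = DMSO wells with GLD-1 and probe and 100% = wells lacking GLD-1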
RTF Ca sens inh: cardiac RTF calcium desensitization | inhibition, % at 7.15 µM | hit rate 0.12% among 340,000 | IANBD-labeled cardiac RTF, Ca2+ fluorescence;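 active = inhibition above the mean inhibition of all tested compounds plus 3 SD, cut at about 17% in these data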;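 also: assay run at fixed EC70 calcium of 1.6 mM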
GLD-1 TGE cf: GLD-1 TGE RNA interaction inhibition, confirmation; hit rate 10% among 550; GLD-1/FL-TGE RNA fluorescence polarization, biochemical; shares compounds with GLD-1 TGE inh; AID 2459; inhibition, % at 5.96 µM;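 active = average inhibition across triplicates above the hit cutoff set in the primary screen, cut at about 32% in these data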;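 also: 0% = GLD-1 with RNA probe and DMSO and 100% = wells lacking GLD-1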
RTF Ca inh conf: cardiac RTF calcium sensitivity inhibition, confirmation. hit rate 8% among 360. reconstituted cardiac thin filaments, calcium sensitivity fluorescence. inhibition, % at 7.15 µM. shares compounds with RTF Ca sens inh; in the data active = inhibition above about 18%
eLon confirm: confirmation of E. coli Lon protease inhibitors; inhibition, % at 7.94 µM; shares compounds with E coli Lon inh; hit rate 31% among 1,400; purified E. coli Lon, fluorescence polarization; in the data active = inhibition above about 16%;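 also: 0% = enzyme with probe and DMSO and 100% = no enzyme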
An asterisk follows results filed as active; nt = not tested or not shown.

SMILES | BCLXL inh | E coli Lon inh | RTF Ca sens act | GLD-1 TGE inh | RTF Ca sens inh | GLD-1 TGE cf | eLon confirm | others
COC(=O)c1cc2c(C)cc3ccc(C)cn3c-2c1C(=O)OC | 92.6* | 40.2* | 11.9 | 54.7* | -11.9 | 41.3* | 78.0*
CC(C)(C)c1cc(C(C)(C)C)n(-c2ccccc2)n1 | 7.2 | -10.2 | -1.8 | 4.8 | 8.1 | nt | nt
COc1ccc(CNCCC(c2ccccc2)C2CCOC(C)(C)C2)cc1 (stereo not given) | 3.4 | -1.5 | 0.7 | 48.8* | -22.6 | 2.4 | nt
CC1(C(=O)NC2CCCC2)CCC(=O)N1CCc1c[nH]c2ccccc12 (stereo not given) | nt | -0.3 | nt | nt | nt | nt | nt
CCCCN(C(=O)c1nn(C)c(=O)c2ccccc12)c1c(N)n(CC(C)C)c(=O)[nH]c1=O | 2.8 | 8.6 | -1.4 | 3.1 | -4.3 | nt | nt
CN1C(=O)N(C)c2ccc(C=O)c3cccc1c23 | 72.2* | 15.7* | 6.3 | 40.0* | -23.7 | 23.4 | 14.9
O=C1C2=C(SCCS2)C(=O)N1CCCO | 86.9* | 40.9* | 5.9 | 74.9* | -12.8 | 49.0* | 55.1*
CCCCC1=CC2=CC(=O)C(C)(OC(=O)CC)C(=O)C2=CN1CC(C)C (stereo not given) | 34.5* | 6.6 | 11.2 | 31.1* | -6.7 | 22.3 | nt
O=C(CSc1nnc(CSc2nc3ccccc3s2)o1)NC1CCCCC1 | -1.5 | 5.2 | 4.5 | -3.6 | -6.7 | nt | nt
CCOC(=O)C1=C(COC(=O)c2ccc3ccccc3c2O)NC(=O)NC1C (stereo not given) | 61.4* | 49.2* | 34.8* | 45.6* | -34.2 | 1.5 | 8.7
COc1ccccc1-c1coc2c(CN3CCN(CCO)CC3)c(O)ccc2c1=O | 3.7 | -2.4 | -4.5 | 4.7 | -5.0 | nt | nt
Cc1ccc(C2C=C(c3ccccc3)Nc3ncnn32)cc1 (stereo not given) | 24.1 | 9.3 | 0.3 | 32.6* | -15.0 | 0.8 | nt
COc1ccccc1OCCC(=O)OCCN1C(=O)c2ccccc2C1=O | 1.3 | -2.2 | -3.4 | -4.1 | 3.1 | nt | nt
CCCn1c(SCC(=O)N(CC)CC)nnc1-c1ccncc1 | -0.9 | 2.3 | 9.8 | 1.8 | -11.6 | nt | nt
O=C(C=C1NCCN1)c1ccccc1 | -2.1 | 5.9 | nt | 8.5 | nt | nt | nt
COc1cccc(C(=O)N2CCN(C(=O)c3cccc(F)c3)CC2)c1 | 75.9* | -3.7 | 0.1 | 53.1* | -2.5 | 4.7 | nt
CCCCNC(=O)C1(C)CCN1C(=O)c1c(F)ccc(C)c1F (stereo not given) | nt | -4.8 | nt | nt | nt | nt | nt
O=C(O)c1ccc2c(c1)[C@@H]1C=CC[C@@H]1[C@H](c1ccccn1)N2 | 56.5* | 16.8 | -36.6 | 33.6* | 86.1* | 9.5 | nt | RTF Ca inh conf=21.9*
COc1cccc(=O)c2c(C)n(-c3ccc(C(=O)O)cc3)c(C)c12 | 67.7* | 27.0* | 7.6 | 38.5* | -12.0 | 14.2 | 11.4
CCc1cccc(NC(=O)CCCn2nc(CC)n3c(cc4occc43)c2=O)c1 | 29.6 | 29.2* | 4.6 | 31.4* | -13.6 | -3.3 | -4.9
COc1cc(C(=O)NC(=S)Nc2ccc([N+](=O)[O-])cc2)cc(OC)c1OC | 6.9 | -11.6 | -5.6 | 32.2* | -1.5 | -2.6 | nt
Nc1n[nH]c2cc(=O)n(-c3ccc(Cl)cc3)nc12 | 26.3 | 10.1 | 1.6 | 34.5* | -12.5 | 16.9 | nt
Cc1ccc(S(=O)(=O)NC(=O)Nc2nccs2)cc1 | 3.0 | -3.5 | -9.1 | -3.2 | -0.5 | nt | nt
C/C(CC(=O)NC12CC3CC(CC(C3)C1)C2)=N\NC(=O)c1cnccn1 | 5.7 | -9.0 | 3.2 | -7.4 | -17.5 | nt | nt
CCCCSc1ccc(NC(=O)c2cccnc2)cc1 | 75.8* | 4.6 | -4.3 | 41.5* | -0.5 | -0.1 | nt
SMILES | BCLXL inh | E coli Lon inh | RTF Ca sens act | GLD-1 TGE inh | RTF Ca sens inh | GLD-1 TGE cf | eLon confirm | others
O=C(O)C1=C(Nc2ccccc2)OCC1=O | 3.4 | -2.2 | 2.5 | 7.1 | 6.9 | nt | nt
CCOc1ccc(CCNC(=O)CSc2nn(-c3ccc(C)c(Cl)c3)c(=S)s2)cc1OCC | -1.6 | -3.3 | 0.9 | -2.0 | -2.7 | nt | nt
Cc1ccc(S(=O)(=O)Nc2cc3c(C(=O)Nc4ccccc4)c(C)oc3c3ccccc23)cc1 | 21.3 | 25.2* | 3.2 | 128.2* | 4.5 | 104.9* | 40.2*
CCc1ccc(NC(=S)N(Cc2cccnc2)Cc2ccco2)cc1 | 1.2 | -1.9 | -5.3 | -2.8 | -3.0 | nt | nt
N#CC1(C#N)COC23CCCCC2C1(C#N)C(=N)O3 (stereo not given) | 68.3* | 23.3* | 22.1 | 45.1* | -34.8 | -3.6 | 10.0
O=C(NC12CC3CC(CC(C3)C1)C2)c1cnccn1 | 42.3* | 15.1* | 0.6 | 34.3* | -6.1 | -9.9 | -22.5
Fc1ccc(Br)cc1C1C=C(c2cccnc2)Nc2ncnn21 (stereo not given) | 36.8* | 14.4 | 3.7 | 34.1* | -9.8 | 1.7 | nt
COc1ccc2[nH]c(C)c(CCN(Cc3cccs3)C(=S)Nc3cccc(F)c3)c2c1 | 59.4* | 27.3* | 5.5 | 52.9* | -27.6 | 2.5 | 10.0
C#CCOCCOCCOCCNc1nc(N2CCN(C(=O)[C@H]([C@@H](C)CC)n3cc([C@@H](N)CC(C)C)nn3)CC2)nc(N2CCN(C(=O)[C@H](CCCCN)n3cc([C@@H](N)CO)nn3)CC2)n1 | 2.0 | -0.5 | -8.4 | -0.1 | 3.9 | nt | nt
COC(=O)C(N)Cc1ccc(O)c(O)c1 (stereo not given) | 10.6 | 6.5 | 5.3 | 70.5* | -0.4 | 6.7 | nt
CN(C)Cc1cc(O)c(CN(C)C)cc1O | 63.8* | 32.1* | 8.2 | 62.8* | -3.4 | 7.5 | -64.5
CCOC(=O)N1CCN(c2c(N3CCN(c4cc(C)ccc4C)CC3)c(=O)c2=O)CC1 | 4.7 | -9.7 | -3.8 | 14.6 | 4.1 | nt | nt
O=C(CSc1nc(O)c(Cc2ccccc2)c(=O)[nH]1)c1ccccc1 | 7.7 | -3.5 | -2.1 | 0.2 | -1.3 | nt | nt
Cn1ncc(Cl)c1C(=O)Nc1ccc(Cl)cn1 | 10.9 | -1.9 | 2.2 | 9.6 | -0.3 | nt | nt
N#Cc1ccc(CCc2ccccc2)[nH]c1=O | nt | -13.7 | -0.6 | nt | 3.4 | nt | nt
CSc1nnc(CNC(=O)C23CC4CC(CC(C4)C2)C3)n1Cc1ccccc1 | -3.7 | -3.9 | 1.3 | 0.5 | -11.2 | nt | nt
COc1ccc(CCNC(=O)C/C(C)=N/NC(=O)C(c2ccccc2)c2ccccc2)cc1OC | 5.6 | 8.6 | -1.7 | 3.7 | -4.5 | nt | nt
O=C(CCCc1ccccc1)NC12CC3CC(CC(C3)C1)C2 | -3.0 | -6.7 | 0.6 | 2.2 | -0.9 | nt | nt
COc1cc(CNC2CCCC2)cc(Cl)c1OCc1ccc(F)cc1 | 5.3 | 2.6 | 5.4 | 51.9* | -5.9 | -2.5 | nt
CCn1c(CSc2nnc3ccccn23)nc2cc(C(=O)O)ccc21 | 99.3* | 51.8* | 14.0 | 95.5* | -5.0 | 32.0* | 42.0*

High-throughput results: PubChem BioAssay, The Scripps Research Institute Molecular Screening Center
